The values below come from PubChem BioAssay (EPA / NIEHS).

By AC50 is commonly meant the concentration at which the activity in the assay is half-maximal.

In test [1] the target is rat Androgen Receptor (AR), Ar (gene 24208) (UniProt P15207). Put plainly: NVS_NR_rAR: NovaScreen (NVS) Nuclear Receptor Binding Assay for rat Androgen Receptor (AR) (AID 2283366). In a few lines:
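Actives from a duplicate single-concentration (25 uM) primary run went on to concentration series. Displacement of radioligand was counted by filtration and scintillation, 18 h post-dose, using prostate extracts from testosterone-pretreated rats, with DMSO as baseline.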

In test [2] the target is Peroxisome proliferator-activated receptor gamma (Homo sapiens) (UniProt P37231). Put plainly: NVS_NR_hPPARg: NovaScreen (NVS) Nuclear Receptor Binding Assay for human Peroxisome Proliferator-activated Receptor gamma (PPARg) (AID 2283370). In a few lines: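 Chemicals were tested first in duplicate at 25 uM, then in concentration series if active. Binding to cell-free PPARg protein was measured by fluorescence polarization after 2 h, with loss of signal scored against DMSO.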

In test [3] the target is human Norepinephrine Transporter (NET), SLC6A2 (gene 6530) (UniProt P23975). Put plainly: NVS_TR_hNET: NovaScreen (NVS) Transporter Assay for human Norepinephrine Transporter (NET) (AID 2283377).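 Also: cell-free membrane protein extracted from CHO cells expressing human NET.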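 As to AC50: displacement of radioligand from human NET seen as loss of scintillation signal.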 In a few lines: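 In this cell-free binding screen, chemicals at 25 uM (duplicate) compete with a radioligand for CHO-derived human NET over 1 hour, with filter-based radiodetection.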

In test [4] the target is Agonist Androgen Response Element (ARE), AR (gene 367) (UniProt P10275). Briefly: OT_AR_ARELUC_AG_1440: Odyssey Thera (OT) 24-hour CHO-K1 Luciferase Assay for Agonist Androgen Response Element (ARE) (AID 2283379). In a few lines: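 Luminescence increase above DMSO, read after a 24 h compound treatment of CHO-K1 cells expressing an androgen response element luciferase reporter, gives the single primary endpoint; concentration-response fitting used the positive direction.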

The target in test [5] is Estrogen receptor beta (Homo sapiens) (UniProt Q92731). Briefly: OT_ER_ERbERb_1440: Odyssey Thera (OT) 24-hour HEK293T Protein-Complementation Assay for Estrogen Receptor-beta/-beta Homodimer (AID 2283380).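 Also: fluorescence gain from ER beta LBD homodimer complementation read by laser scanning cytometry; scored as signal increase over DMSO baseline for both agonists and antagonists.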 In a few lines:
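HEK293T cells stably expressing human ER-beta LBD (aa 310-547) PCA homodimer pair, dosed 24 h; formaldehyde-fixed, Draq5-stained. Readout: increase in nuclear (agonist) or nuclear plus cytoplasmic (antagonist) fluorescence intensity versus DMSO, gain-of-signal fitting.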

In test [6] the target is Estrogen receptor (Homo sapiens) (UniProt P03372). Put plainly: OT_ERa_GFPERaERE_0120: Odyssey Thera (OT) 2-hour HeLa Transcription Induction Assay for Estrogen Receptor (AID 2283382). In a few lines:
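Two-hour compound treatment of HeLa cells preceded microscopy imaging of an inducible fluorescent reporter. Image-based quantification gave one endpoint, analysed for signal increase relative to DMSO controls.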

Test [7] addresses human Adenosine Transporter (Adot), SLC29A1 (gene 2030) (UniProt Q99808). Briefly: NVS_TR_hAdoT: NovaScreen (NVS) Transporter Assay for human Adenosine Transporter (Adot) (AID 2283368). In a few lines:
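Binding displacement on U937 extracted protein, read 1 h post-dose by filtration and scintillation counting. Primary duplicate test at 25 uM, then singleton concentration series with 50 uM top; DMSO baseline.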

Test [8] has as its system rat Norepinephrine Transporter (NET), gene 83511. Put plainly: NVS_TR_rNET: NovaScreen (NVS) Transporter Assay for rat Norepinephrine Transporter (NET) (AID 2283373). In a few lines:
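Competitive radioligand displacement at the rat NET using forebrain membrane preparations, 1 h incubation, filter-based scintillation readout. Primary testing in duplicate at a single 25 uM concentration; confirmed actives retested across concentrations.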

Test [9] has as its target Bile acid receptor (Homo sapiens) (UniProt Q96RI1). Briefly: OT_FXR_FXRSRC1_0480: Odyssey Thera (OT) 8-hour HEK293T Protein-Complementation Assay for Farnesoid X receptor/SRC-1 Co-activator (AID 2283383). In a few lines:
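Readings were taken 8 h after dosing HEK293T cells in a split-reporter complementation format pairing FXR with SRC-1. Increased fluorescence relative to DMSO-treated wells defined activity.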

The target in test [10] is Norway rat Vesicular Monoamine Transporter (VMAT2), neurotransmitter transporter, Slc18a2 (gene 25549) (UniProt Q01827). Put plainly: NVS_TR_rVMAT2: NovaScreen (NVS) Transporter Assay for Norway rat Vesicular Monoamine Transporter (VMAT2), neurotransmitter transporter (AID 2283376).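 Also: actives lower the bound radioligand signal below the DMSO level.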 In a few lines: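 Binding endpoint from rat forebrain tissue, cell-free; 1 h incubation; filtered radioligand counted; 25 uM duplicate primary then dose series; DMSO negative control.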

Test [11] has as its target Estrogen receptor (Homo sapiens) (UniProt P03372). Put plainly: OT_ERa_GFPERaERE_0480: Odyssey Thera (OT) 8-hour HeLa Transcription Induction Assay for Estrogen Receptor (AID 2283381; active = hit-call score of the fitted dose curve at least 0.9, where 1 is the maximum; inactive = score below 0.9). In a few lines: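 An 8 h HeLa transcription-induction format with a GFP reporter under ERE control, read by fluorescence microscopy; single endpoint fitted positively with DMSO as baseline.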

Test [12] concerns the target Bile acid receptor (Homo sapiens) (UniProt Q96RI1). Put plainly: OT_FXR_FXRSRC1_1440: Odyssey Thera (OT) 24-hour HEK293T Protein-Complementation Assay for Farnesoid X receptor/SRC-1 Co-activator (AID 2283384). In a few lines:
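Single endpoint, analysed for increased fluorescence against DMSO controls. HEK293T cells carrying FXR and SRC-1 linked to complementary reporter halves were exposed to chemicals for 24 h before reading.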

Test [13] deals with guinea pig Dopamine Transporter (DAT), gene 100714898. Briefly: NVS_TR_gDAT: NovaScreen (NVS) Transporter Assay for guinea pig Dopamine Transporter (DAT) (AID 2283369).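 Also: active compounds lower bound radioligand signal relative to DMSO.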 In a few lines:
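Scintillation counts of filter-retained radioligand report binding to guinea pig striatal membranes after 2 h. Activity scored as signal loss relative to DMSO, first at 25 uM in duplicate, then in concentration series to 50 uM.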

For test [14], the target named is human Dopamine Transporter (DAT), SLC6A3 (gene 6531) (UniProt Q01959). Put plainly: NVS_TR_hDAT: NovaScreen (NVS) Transporter Assay for human Dopamine Transporter (DAT) (AID 2283374).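 Also: activity means loss of bound radioligand signal relative to DMSO.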 In a few lines:
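Extracted human SLC6A3 protein incubated 1 h with radioligand and test chemical; bound fraction separated on filters and counted. Single 25 uM duplicate screen preceded concentration-response follow-up; positive and negative controls on every plate.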

Test [15] addresses rat Serotonin Transporter (SERT), Slc6a4 (gene 25553) (UniProt P31652). Briefly: NVS_TR_rSERT: NovaScreen (NVS) Transporter Assay for rat Serotonin Transporter (SERT) (AID 2283375). In a few lines:
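Filtration-based radiodetection quantified loss of specific radioligand binding in rat forebrain membranes after 1 hour of chemical exposure, relative to DMSO. Chemicals were first tested in duplicate at 25 uM.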

Test [16] has as its target guinea pig Sigma Receptor, Non-selective Binding, SIGMAR1 (gene 100135589) (UniProt Q60492). Briefly: NVS_OR_gSIGMA_NonSelective: NovaScreen (NVS) Nuclear Receptor Binding Assay for guinea pig Sigma Receptor, Non-selective Binding (AID 2283367). In a few lines:
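Test chemicals were screened in duplicate at 25 uM, then in concentration series if active, against radioligand binding to guinea pig brain membranes; filtration and scintillation counting at 1 h measured remaining bound ligand.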

The target in test [17] is human Serotonin Transporter (SERT), SLC6A4 (gene 6532) (UniProt P31645). Put plainly: NVS_TR_hSERT: NovaScreen (NVS) Transporter Assay for human Serotonin Transporter (SERT) (AID 2283372). In a few lines:
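Human platelet membrane preparation; displacement of radioligand from serotonin transporter measured after 1 h by filtration and scintillation counting. Single 25 uM duplicate screen, then concentration series for actives, with DMSO as negative baseline.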

Where “and” joins values, the source holds several entries; their conditions need not be identical. Equal values may be shown once. Inconclusive results are not listed. Where a structure was tested more than once in an assay, its records may differ in their call. Calls of active or inactive are those of the source. The calls were made as follows, unless noted: active = hit-call score of the fitted dose curve at least 0.9, where 1 is the maximum; inconclusive = response in the unintended direction; inactive = score below 0.9.

Agonist Androgen Response Element (ARE), AR (gene 367), sequence (P10275 whole entry, looked up): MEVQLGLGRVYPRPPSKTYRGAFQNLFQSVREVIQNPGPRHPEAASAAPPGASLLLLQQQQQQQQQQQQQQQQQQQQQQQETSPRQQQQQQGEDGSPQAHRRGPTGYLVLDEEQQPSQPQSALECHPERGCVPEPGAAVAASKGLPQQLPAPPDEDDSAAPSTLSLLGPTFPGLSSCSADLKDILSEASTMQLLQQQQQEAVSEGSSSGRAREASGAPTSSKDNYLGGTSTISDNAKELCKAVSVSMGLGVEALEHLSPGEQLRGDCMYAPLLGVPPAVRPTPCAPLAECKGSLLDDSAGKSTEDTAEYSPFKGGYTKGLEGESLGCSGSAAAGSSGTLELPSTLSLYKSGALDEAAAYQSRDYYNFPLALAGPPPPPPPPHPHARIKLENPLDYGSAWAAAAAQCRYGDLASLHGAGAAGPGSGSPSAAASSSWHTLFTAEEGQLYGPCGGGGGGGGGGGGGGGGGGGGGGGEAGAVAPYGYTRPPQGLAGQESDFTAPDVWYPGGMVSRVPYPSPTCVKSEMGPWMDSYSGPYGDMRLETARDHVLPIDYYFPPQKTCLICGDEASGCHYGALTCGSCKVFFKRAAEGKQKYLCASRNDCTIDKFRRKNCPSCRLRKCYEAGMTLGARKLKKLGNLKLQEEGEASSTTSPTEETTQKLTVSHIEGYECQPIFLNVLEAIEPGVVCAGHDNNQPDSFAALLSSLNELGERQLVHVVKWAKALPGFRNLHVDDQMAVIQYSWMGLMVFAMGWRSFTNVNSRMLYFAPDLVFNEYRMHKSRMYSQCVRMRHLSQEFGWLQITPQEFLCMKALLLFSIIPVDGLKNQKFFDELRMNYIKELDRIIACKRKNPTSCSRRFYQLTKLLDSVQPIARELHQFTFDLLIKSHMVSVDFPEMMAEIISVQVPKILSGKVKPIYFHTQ
rat Androgen Receptor (AR), Ar (gene 24208), sequence (P15207 whole entry, looked up): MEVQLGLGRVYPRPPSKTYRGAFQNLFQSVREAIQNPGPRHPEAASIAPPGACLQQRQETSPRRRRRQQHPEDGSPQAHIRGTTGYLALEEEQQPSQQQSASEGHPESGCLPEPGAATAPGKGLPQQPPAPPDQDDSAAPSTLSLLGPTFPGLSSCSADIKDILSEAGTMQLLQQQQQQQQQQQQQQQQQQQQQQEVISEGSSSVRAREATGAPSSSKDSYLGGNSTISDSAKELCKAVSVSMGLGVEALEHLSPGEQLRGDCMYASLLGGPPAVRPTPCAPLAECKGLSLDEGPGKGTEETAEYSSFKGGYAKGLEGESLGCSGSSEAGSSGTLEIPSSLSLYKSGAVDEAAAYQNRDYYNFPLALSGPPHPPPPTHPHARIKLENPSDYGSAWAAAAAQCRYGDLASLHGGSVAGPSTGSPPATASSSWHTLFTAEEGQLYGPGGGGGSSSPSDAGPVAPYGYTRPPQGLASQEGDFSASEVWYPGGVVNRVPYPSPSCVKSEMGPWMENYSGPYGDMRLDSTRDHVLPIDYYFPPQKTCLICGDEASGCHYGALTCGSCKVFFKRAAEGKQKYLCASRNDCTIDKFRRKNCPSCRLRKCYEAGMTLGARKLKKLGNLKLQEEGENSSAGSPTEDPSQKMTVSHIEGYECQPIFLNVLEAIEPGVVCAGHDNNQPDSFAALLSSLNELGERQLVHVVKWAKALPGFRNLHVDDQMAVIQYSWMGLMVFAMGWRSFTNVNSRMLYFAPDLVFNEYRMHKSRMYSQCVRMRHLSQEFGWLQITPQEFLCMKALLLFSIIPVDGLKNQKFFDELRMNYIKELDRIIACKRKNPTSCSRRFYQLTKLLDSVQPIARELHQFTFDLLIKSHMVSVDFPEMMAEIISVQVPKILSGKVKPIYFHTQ
Peroxisome proliferator-activated receptor gamma (Homo sapiens), sequence (P37231 whole entry, looked up): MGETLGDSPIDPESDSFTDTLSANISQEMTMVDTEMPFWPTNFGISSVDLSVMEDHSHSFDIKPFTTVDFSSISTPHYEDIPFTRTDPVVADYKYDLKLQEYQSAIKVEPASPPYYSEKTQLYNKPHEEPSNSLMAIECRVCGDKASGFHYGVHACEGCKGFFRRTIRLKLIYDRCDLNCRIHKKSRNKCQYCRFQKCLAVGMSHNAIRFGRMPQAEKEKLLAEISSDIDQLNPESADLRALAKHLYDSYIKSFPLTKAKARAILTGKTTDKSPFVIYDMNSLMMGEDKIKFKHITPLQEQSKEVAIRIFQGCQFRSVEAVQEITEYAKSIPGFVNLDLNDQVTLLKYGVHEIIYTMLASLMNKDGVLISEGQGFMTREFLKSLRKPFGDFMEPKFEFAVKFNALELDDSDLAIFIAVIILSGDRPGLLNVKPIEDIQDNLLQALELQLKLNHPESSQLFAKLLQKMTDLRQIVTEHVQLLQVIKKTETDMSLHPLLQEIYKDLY
human Norepinephrine Transporter (NET), SLC6A2 (gene 6530), sequence (P23975 whole entry, looked up): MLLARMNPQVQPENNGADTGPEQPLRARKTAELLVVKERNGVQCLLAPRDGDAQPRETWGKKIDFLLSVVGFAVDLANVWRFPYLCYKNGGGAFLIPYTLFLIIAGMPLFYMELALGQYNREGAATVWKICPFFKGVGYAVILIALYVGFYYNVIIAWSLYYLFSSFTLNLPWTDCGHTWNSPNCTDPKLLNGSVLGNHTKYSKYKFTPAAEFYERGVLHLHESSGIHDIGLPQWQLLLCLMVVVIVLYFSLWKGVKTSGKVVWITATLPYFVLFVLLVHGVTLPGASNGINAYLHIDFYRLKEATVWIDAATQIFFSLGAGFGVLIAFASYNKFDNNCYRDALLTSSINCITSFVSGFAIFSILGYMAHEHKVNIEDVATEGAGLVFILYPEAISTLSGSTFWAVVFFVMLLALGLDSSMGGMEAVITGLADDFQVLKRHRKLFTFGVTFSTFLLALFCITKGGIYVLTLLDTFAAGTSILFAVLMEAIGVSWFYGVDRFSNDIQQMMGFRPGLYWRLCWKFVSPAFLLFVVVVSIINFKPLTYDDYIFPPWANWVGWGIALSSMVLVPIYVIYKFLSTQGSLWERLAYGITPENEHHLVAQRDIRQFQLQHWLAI
guinea pig Sigma Receptor, Non-selective Binding, SIGMAR1 (gene 100135589), sequence (Q60492 whole entry, looked up): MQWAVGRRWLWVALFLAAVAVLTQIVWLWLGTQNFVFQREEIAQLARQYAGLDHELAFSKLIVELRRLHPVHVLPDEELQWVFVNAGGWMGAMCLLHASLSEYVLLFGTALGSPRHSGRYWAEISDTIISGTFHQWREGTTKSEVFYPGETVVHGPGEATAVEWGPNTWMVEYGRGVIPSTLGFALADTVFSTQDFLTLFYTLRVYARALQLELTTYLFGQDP
human Dopamine Transporter (DAT), SLC6A3 (gene 6531), sequence (Q01959 whole entry, looked up): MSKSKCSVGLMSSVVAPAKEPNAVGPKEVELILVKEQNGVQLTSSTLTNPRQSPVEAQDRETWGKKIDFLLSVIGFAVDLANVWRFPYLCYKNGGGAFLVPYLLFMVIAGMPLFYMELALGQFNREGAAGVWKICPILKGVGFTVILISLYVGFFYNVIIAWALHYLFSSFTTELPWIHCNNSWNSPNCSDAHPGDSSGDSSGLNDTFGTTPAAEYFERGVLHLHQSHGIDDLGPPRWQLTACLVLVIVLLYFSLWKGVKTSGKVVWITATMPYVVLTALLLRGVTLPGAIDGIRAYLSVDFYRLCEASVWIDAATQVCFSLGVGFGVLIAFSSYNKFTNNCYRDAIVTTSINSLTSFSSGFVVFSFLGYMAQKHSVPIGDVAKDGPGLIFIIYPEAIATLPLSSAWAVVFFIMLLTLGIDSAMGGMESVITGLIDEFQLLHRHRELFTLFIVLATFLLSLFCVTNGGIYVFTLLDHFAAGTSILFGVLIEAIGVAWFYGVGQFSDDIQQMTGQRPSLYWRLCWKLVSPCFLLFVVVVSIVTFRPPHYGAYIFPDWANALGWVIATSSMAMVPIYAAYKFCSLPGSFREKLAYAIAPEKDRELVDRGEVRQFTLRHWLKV
Estrogen receptor (Homo sapiens), sequence (P03372 whole entry, looked up): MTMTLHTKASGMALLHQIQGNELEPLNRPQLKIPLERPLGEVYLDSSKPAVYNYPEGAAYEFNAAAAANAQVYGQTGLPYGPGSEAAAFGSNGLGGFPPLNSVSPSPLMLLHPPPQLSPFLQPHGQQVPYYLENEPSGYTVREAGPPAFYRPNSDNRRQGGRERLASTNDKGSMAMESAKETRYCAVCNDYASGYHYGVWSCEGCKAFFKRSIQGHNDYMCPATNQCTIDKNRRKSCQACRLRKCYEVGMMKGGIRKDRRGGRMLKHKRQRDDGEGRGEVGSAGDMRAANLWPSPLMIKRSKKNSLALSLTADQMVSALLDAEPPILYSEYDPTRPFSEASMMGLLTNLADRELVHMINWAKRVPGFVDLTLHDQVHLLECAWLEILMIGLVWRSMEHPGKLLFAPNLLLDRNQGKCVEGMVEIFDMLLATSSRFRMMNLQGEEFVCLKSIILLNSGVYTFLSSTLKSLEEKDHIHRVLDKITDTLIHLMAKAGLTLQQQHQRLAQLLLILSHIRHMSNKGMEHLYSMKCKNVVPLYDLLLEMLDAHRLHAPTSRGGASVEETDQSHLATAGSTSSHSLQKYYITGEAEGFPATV
Bile acid receptor (Homo sapiens), sequence (Q96RI1 whole entry, looked up): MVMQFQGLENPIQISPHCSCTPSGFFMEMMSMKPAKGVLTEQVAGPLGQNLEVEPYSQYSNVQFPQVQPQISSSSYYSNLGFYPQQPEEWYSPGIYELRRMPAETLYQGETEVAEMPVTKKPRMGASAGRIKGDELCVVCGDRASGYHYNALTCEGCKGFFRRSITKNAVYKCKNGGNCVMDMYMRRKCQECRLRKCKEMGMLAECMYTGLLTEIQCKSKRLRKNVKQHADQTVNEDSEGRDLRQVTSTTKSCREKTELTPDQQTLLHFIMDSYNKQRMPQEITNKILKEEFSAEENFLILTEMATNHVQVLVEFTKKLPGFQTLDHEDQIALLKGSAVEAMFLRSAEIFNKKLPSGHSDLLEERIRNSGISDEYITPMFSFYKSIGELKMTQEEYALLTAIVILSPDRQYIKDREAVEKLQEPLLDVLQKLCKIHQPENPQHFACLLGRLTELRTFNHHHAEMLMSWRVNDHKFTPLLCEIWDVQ

On to `COP(=S)(OC)Oc1ccc(Sc2ccc(OP(=S)(OC)OC)cc2)cc1`, for which the concentration at half-maximal activity (AC50) was 16.1 µM (active) in test [1], 0.13 µM (active) in [2], 1.39 µM (active) in test [3] and 33.8 µM (active) in test [5]. The result in [1], in test [2], in test [4] and in test [6] was inactive.
For `COc1cc(-c2ccc(N)c(OC)c2)ccc1N`, the AC50 in test [7] was 14.2 µM (active); in test [3], 10.3 µM (active) and 7.7 µM (active). Also, the compound was called inactive in [2] and in test [8].
Consider `CCN(CC)C(=O)Cl`, for which, in test [1], the outcome was inactive.
With `CNC(=O)O/N=C/C(C)(C)S(C)=O` (stereo not given), the outcome in test [2], in test [5], in test [6] and in test [9] was inactive.
In the case of `O=C(O)C(Cl)(Cl)Cl`, the result in test [10] was inactive.
Consider `O=C(OC1CCCCC1)c1ccccc1C(=O)OC1CCCCC1`, for which the compound was called inactive in [2], in test [11] and in test [6]. In addition, the AC50 in test [9] is 40.1 µM (active); in [12] it was 61.8 µM (active).
As for `COC(=O)c1sccc1S(=O)(=O)NC(=O)Nc1nc(C)nc(OC)n1`, the compound was classed as inactive in test [2], in test [5] and in test [6].
Turning to `CCC(C)(C)c1ccc(O)c(C(C)(C)CC)c1`, the compound was classed as inactive in test [2], in test [5], in test [11] and in [6].
Consider `O=C(O)C(F)(F)C(F)(F)C(F)(F)C(F)(F)C(F)(F)C(F)(F)C(F)(F)C(F)(F)C(F)(F)C(F)(F)F`, for which the concentration at half-maximal activity (AC50) in test [2] was 6.31 µM (active). The compound was classed as inactive in [3], in test [5], in [9] and in [12].
As for `O=C(O)C(F)(F)C(F)(F)C(F)(F)C(F)(F)C(F)(F)C(F)(F)F`, the outcome in [2], in [5], in [9] and in test [12] was inactive.
Consider `O=C/C=C/c1ccccc1`, for which the outcome in test [2], in test [11] and in test [6] was inactive.
Consider `Oc1ccc(-c2ccccc2)cc1`, for which the AC50 was 11.9 µM (active) in [13]; 10.7 µM (active) in test [14]; 11.8 µM (active) in test [5]; 33.3 µM (active) in [9]; 33.3 µM (active) in test [12].
With `O=[N+]([O-])c1ccc2c3c(cccc13)CC2`, the AC50 in [15] was 18.2 µM (active).
Consider `CCCCCCCCc1ccc(O)cc1`, for which, in test [2], the outcome was inactive. The half-maximal activity concentration (AC50) in test [5] was 12.3 µM (active).
With `CC(=[OH+])/C=C(/C)[O-].CC(=[OH+])/C=C(/C)[O-].CC(=[OH+])/C=C(/C)[O-].[Fe]`, the outcome in test [10] was inactive.
On to `O=Cc1cccc(Oc2ccccc2)c1`, for which the AC50 in [14] was 5.52 µM (active).
For the compound `O=[N+]([O-])c1ccc(O)c([N+](=O)[O-])c1`, the compound was classed as inactive in [1], in [2], in test [4], in [5] and in test [6].
Turning to `NC(=S)Nc1ccccc1`, the half-maximal activity concentration (AC50) was 33 µM (active) in test [16] and 15.4 µM (active) in test [3].
With `C(=NC1CCCCC1)=NC1CCCCC1`, the AC50 in test [16] was 30.8 µM (active).
In the case of `Nc1cccc2ccccc12`, the outcome in test [16] was inactive. Moreover, in test [3], the half-maximal activity concentration (AC50) is 14.8 µM (active).
`CCN1CCC2(CC1)COc1cc3c(cc12)N(C(=O)c1ccc(-c2ccc(-c4nnc(C)o4)cc2C)cc1)CC3`: the compound was classed as inactive in test [1], in [17], in test [8], in test [4], in [5] and in [11]. The outcome in [6] was inactive. Moreover, the AC50 was 3.01 µM (active) in [16]; 1.11 µM (active) in test [7]; 7.47 µM (active) in [13]; 6.34 µM (active) in test [14]; 7.6 µM (active) in test [15]; 10.1 µM (active) in test [3].
